The values that follow come from PubChem BioAssay (NCI).

Some test systems named below: DU-145 prostate; MALME-3M melanoma; MDA-MB-231 breast; RXF 393 renal; SF-268 CNS; SF-295 CNS; SF-539 CNS; UACC-257 melanoma; M14 melanoma; HCT-15 colon; HT29 colon; SNB-75 CNS; SNB-19 CNS; U251 CNS; PC-3 prostate; SK-MEL-5 melanoma; UACC-62 melanoma; LOX IMVI melanoma; SK-MEL-28 melanoma.
What all share (experiment): NCI-60 one-dose screen, 48 h (100 = growth as untreated, 0 = no growth, -100 = all killed)
Holding throughout (conditions): 10 µM

Each structure is given as a SMILES string. Compounds without any hit were thinned out: in the full panel of roughly 83,000, 20% have a hit.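 Treatment: one concentration, 48 hours, 96-well format. Scoring: percent growth, with anything below 10 considered active.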 A number with no mark means an inactive call. Activity calls are given as the source filed them.

As to `C[C@@H](O)[C@H]1C(=O)N2C(C(=O)O)=C(SC3CN[C@H](C(=O)N(C)C)C3)[C@H](C)[C@H]12` (stereo partly specified), the growth with DU-145 prostate is 110%; with MALME-3M melanoma, 92.9%; with MDA-MB-231 breast, 99.6%; with RXF 393 renal it was 114%; in the test with SF-268 CNS it was 105%; in the test with SF-295 CNS it was 96.2%. Besides, the growth in the test with SF-539 CNS was 113%; in the test on UACC-257 melanoma, 106%; in the test with M14 melanoma, 100%; with HCT-15 colon, 104%; in the test on HT29 colon, 103%; in the test with SNB-75 CNS, 94.1%. Also, the growth with SNB-19 CNS is 119%; in the test on U251 CNS it was 99.3%; with PC-3 prostate it was 92.4%; in the test with SK-MEL-5 melanoma, 102%; in the test with UACC-62 melanoma, 99.4%; in the test with LOX IMVI melanoma it was 96.4%. For the same molecule, the growth in the test with SK-MEL-28 melanoma is 109%.
Consider `COc1ccc2nc3cc(Cl)ccc3c(Nc3cc(CN4CCCC4)c(O)c(CN4CCCC4)c3)c2n1`, for which the growth in the test on DU-145 prostate is 18.2%; in the test with MALME-3M melanoma it was -73.6% (active); in the test with MDA-MB-231 breast it was -21.6% (active); in the test on RXF 393 renal, -68.9% (active); with SF-268 CNS, -25.1% (active); in the test with SF-295 CNS it was -26.8% (active). Besides, the growth was -21.6% (active) in the test with SF-539 CNS; -87.3% (active) in the test with UACC-257 melanoma; -82.5% (active) in the test on M14 melanoma; 5.6% (active) in the test with HCT-15 colon; 1.23% (active) with HT29 colon; -64.4% (active) in the test on SNB-75 CNS. Besides, the growth in the test on SNB-19 CNS was 14.5%; with U251 CNS it was 10.4%; in the test on PC-3 prostate, 6.93% (active); in the test with SK-MEL-5 melanoma it was -96.1% (active); in the test with UACC-62 melanoma, -23.4% (active); with LOX IMVI melanoma it was -8.24% (active). For the same molecule, the growth in the test with SK-MEL-28 melanoma was -21.8% (active).
On to `OC(CNc1ccnc2cc(Cl)ccc12)CNC1CCCCC1` (stereo unspecified), for which the growth with DU-145 prostate is 91.6%; in the test with MALME-3M melanoma, 101%; with MDA-MB-231 breast, 54.4%; in the test with RXF 393 renal, 33.5%; with SF-268 CNS it was 89.8%; with SF-295 CNS it was 83.5%. In addition, the growth in the test with SF-539 CNS was 63.1%; with UACC-257 melanoma it was -37.5% (active); with M14 melanoma, -15.6% (active); in the test with HCT-15 colon, 75.6%; in the test with HT29 colon it was 31.3%; in the test with SNB-75 CNS it was 87.4%. Also, the growth with SNB-19 CNS was 100%; in the test with U251 CNS, 63.1%; in the test with PC-3 prostate it was 69.4%; in the test on SK-MEL-5 melanoma it was 15.3%; in the test on UACC-62 melanoma it was 61.4%; in the test with LOX IMVI melanoma it was 73%. Moreover, the growth with SK-MEL-28 melanoma is 23.3%.
`O=C(CCCCCCC(=O)Nc1ccccc1)NO`: the growth was 3.46% (active) in the test on DU-145 prostate; 1.69% (active) in the test with MALME-3M melanoma; 16.4% in the test on MDA-MB-231 breast; -39.9% (active) in the test on RXF 393 renal; 14.9% in the test on SF-268 CNS; -22.6% (active) in the test on SF-295 CNS. The growth in the test on SF-539 CNS was 16.8%; in the test with UACC-257 melanoma, -26% (active); with M14 melanoma, 23%; with HCT-15 colon, 33.9%; in the test with HT29 colon, 7.15% (active); in the test on SNB-75 CNS it was 18%. Besides, the growth with SNB-19 CNS was 25%; in the test on U251 CNS, -20.1% (active); in the test on PC-3 prostate, 10.4%; with SK-MEL-5 melanoma it was -54.4% (active); with LOX IMVI melanoma, -3.4% (active); in the test with SK-MEL-28 melanoma, 5.94% (active).
`CCCCc1oc2ccccc2c1C(=O)c1cc(I)c(OCCN(CC)CC)c(I)c1`: the growth in the test on DU-145 prostate was 34.1%; with MALME-3M melanoma, -72.6% (active); in the test with MDA-MB-231 breast it was -79.8% (active); with RXF 393 renal it was -70.3% (active); in the test on SF-268 CNS, 30.8%; in the test on SF-295 CNS, -66.7% (active). Also, the growth was -19% (active) with SF-539 CNS; -61% (active) in the test with UACC-257 melanoma; -75.3% (active) with M14 melanoma; -50.5% (active) with HCT-15 colon; -61.2% (active) in the test on HT29 colon; 12.5% with SNB-75 CNS. The growth is -60.6% (active) in the test with SNB-19 CNS; -86.3% (active) in the test with U251 CNS; -8.07% (active) with PC-3 prostate; -100% (active) in the test on SK-MEL-5 melanoma; -86.8% (active) in the test with UACC-62 melanoma; -88.7% (active) in the test on LOX IMVI melanoma. In addition, in the test on SK-MEL-28 melanoma, the growth is -87.8% (active).
Regarding `COc1ccc(Cc2cnc(N)nc2N)cc1OC`, the growth in the test on DU-145 prostate is 114%; in the test on MALME-3M melanoma, 113%; in the test on MDA-MB-231 breast, 95.3%; in the test with RXF 393 renal, 105%; in the test with SF-268 CNS, 106%; with SF-295 CNS, 96.2%. The growth is 107% in the test on SF-539 CNS; 100% with UACC-257 melanoma; 108% in the test on M14 melanoma; 101% with HCT-15 colon; 99% in the test with HT29 colon; 79.4% in the test with SNB-75 CNS. For the same molecule, the growth in the test on SNB-19 CNS is 100%; with U251 CNS, 97.1%; in the test with PC-3 prostate it was 88.6%; in the test with SK-MEL-5 melanoma, 101%; with UACC-62 melanoma, 96.9%; with LOX IMVI melanoma, 97%. Further, the growth in the test on SK-MEL-28 melanoma was 119%.
In the case of `OC[C@H]1OC([S-])[C@H](O)[C@@H](O)[C@@H]1O.[Au+]` (stereo partly specified), the growth in the test with DU-145 prostate is 111%; with MALME-3M melanoma it was 137%; with MDA-MB-231 breast it was 70%; in the test with RXF 393 renal, 93.2%; with SF-268 CNS, 88.2%; in the test on SF-295 CNS it was 113%. The growth in the test on SF-539 CNS was 84.3%; in the test on UACC-257 melanoma, 90%; in the test on M14 melanoma it was 81.6%; with HCT-15 colon it was 87.8%; in the test with HT29 colon, 83.8%; in the test with SNB-75 CNS, 98.8%. Also, the growth with SNB-19 CNS was 101%; in the test on U251 CNS it was 61.7%; in the test with PC-3 prostate it was 77.8%; with SK-MEL-5 melanoma, 68.5%; in the test with UACC-62 melanoma, 63.3%; in the test with LOX IMVI melanoma, 50.3%. Moreover, in the test with SK-MEL-28 melanoma, the growth is 68.9%.
For the molecule `Cc1nc2n(c(=O)c1CCN1CCC(c3noc4cc(F)ccc34)CC1)CCC[C@@H]2O`, the growth with DU-145 prostate is 105%; with MALME-3M melanoma, 89.6%; in the test on MDA-MB-231 breast, 90.5%; with RXF 393 renal, 108%; in the test on SF-268 CNS, 102%; with SF-295 CNS, 87%. The growth with SF-539 CNS was 98.5%; in the test with UACC-257 melanoma it was 96.2%; in the test with M14 melanoma, 104%; in the test with HCT-15 colon, 93.8%; in the test with HT29 colon, 95.2%; in the test with SNB-75 CNS, 87.1%. Further, the growth in the test on SNB-19 CNS is 102%; in the test with U251 CNS it was 93.7%; in the test on PC-3 prostate it was 91.3%; in the test on SK-MEL-5 melanoma, 100%; in the test with UACC-62 melanoma it was 98.2%; in the test with LOX IMVI melanoma, 97.4%. Also, the growth in the test on SK-MEL-28 melanoma was 97.9%.
